Test [1] is described as follows: qHTS assay for small molecule agonists of retinoid X receptor alpha signaling (AID 588544; calls by dose curve;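 on activation: 0% = DMSO basal wells and 100% = reference agonist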). The settings on record: HEK293T RXRa-UAS-bla, beta-lactamase reporter, 18 h; 530 nm emission.
The target of test [2] is Retinoic acid receptor RXR-alpha (Homo sapiens) (UniProt P19793). The description is as above. The settings on record: HEK293T RXRa-UAS-bla, beta-lactamase reporter, 18 h; series mostly up to 76.7 µM.
Test [3] concerns the target Thyroid hormone receptor beta (Homo sapiens) (UniProt P10828). The test can be described thus: qHTS assay for small molecule agonists of thyroid hormone receptor beta signaling (AID 588545; calls by dose curve;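 further: 0% = DMSO only and 100% = 10 nM T3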). The settings on record: TR-UAS-bla GripTite HEK 293, beta-lactamase ratio, agonist mode, 18 h, percent of T3 response, DMSO as zero; series mostly up to 76.7 µM. In a few lines: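 Stimulation of a TR-driven beta-lactamase reporter was quantified in GripTite HEK 293 cells. Compound series ran for 18 hrs; curves were normalized to T3 and DMSO controls and fitted to yield EC50.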
A general note: qHTS replaces the single test concentration by a dilution series.

Test [4] is described as follows: qHTS assay for small molecule antagonists of retinoid X receptor alpha signaling (AID 588546; active means well fitted inhibition curve with a large enough effect in the signal ratio, with a control signal flat, not every such curve was filed as active; the % refers to the signal ratio;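 further: cells stimulated with 9-cis-retinoic acid as agonist; on the % scale 0 is the no-effect control and ±100 the full control effect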). The settings on record: HEK293T RXRa-UAS-bla, beta-lactamase ratio, antagonist mode; measured here: W530 green channel, cytotoxicity proxy. Summed up: (§1)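 Beta-lactamase reporter inhibition, read as CCF4 fluorescence ratio (ex 405, em 460/530 nm) after 2 h at RT. HEK293T UAS-bla cells, 2500/well, were stimulated with 9-cis-RA at 500 or 100 nM final alongside test compound for 18 h at 37 C.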

Test [5] concerns the target Retinoic acid receptor RXR-alpha (Homo sapiens) (UniProt P19793). The test is described as above. The settings on record: HEK293T RXRa-UAS-bla, beta-lactamase ratio, antagonist mode. In a few lines: as §1
Test [6] has as its target Thyroid hormone receptor beta (Homo sapiens) (UniProt P10828). The test can be described thus: qHTS assay for small molecule antagonists of thyroid hormone receptor beta signaling (AID 588547; active means well fitted inhibition curve with a large enough effect in the signal ratio, with a control signal flat, not every such curve was filed as active; the % refers to the signal ratio;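 further: cells stimulated with 0.4 nM T3 agonist during compound exposure; on the % scale 0 is the no-effect control and ±100 the full control effect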). The settings on record: TR-UAS-bla HEK293, beta-lactamase ratio, antagonist mode, 18 h. Summed up:
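TR-UAS-bla GripTite HEK293 cells in 2% charcoal/dextran FBS medium were preincubated 4 h at 37 C, given compound (0.59 nM to 92 uM) plus 0.4 nM T3 (final) for 18 h, then CCF4 for 2 h at RT; Hill fit gave IC50.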

The target of test [7] is Voltage-gated inwardly rectifying potassium channel KCNH2 (Homo sapiens) (UniProt Q12809). The experiment in a line: qHTS Assay for Small Molecule Inhibitors of the Human hERG Channel Activity (AID 588834).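 Further: top concentration of the series differs between compounds; on the % scale 0 is the no-effect control and ±100 the full control effect; lower thallium flux fluorescence means stronger hERG block; nearly all actives have a fitted effect of over 50% in size.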 The settings on record: U2OS BacMam hERG, FluxOR thallium flux fluorescence; series mostly up to 92.2 µM. Summed up: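 U2OS cells transduced with hERG via BacMam (MOI ~100), plated 2000/well, loaded with FluxOR thallium dye, compound ~10 min, then stimulation buffer; fluorescence decrease read kinetically; AC50 from Hill fits.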

A short description of test [8]: qHTS assay for small molecule agonists of the antioxidant response element (ARE) signaling pathway (AID 651741; active means well fitted activation curve with a large enough effect in the signal ratio; the % refers to the signal ratio; further: % of control where 0% means no effect). The settings on record: HepG2 ARE-bla reporter, beta-lactamase FRET ratio, 16 h; series mostly up to 96 µM. Summed up:
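Compounds in DMSO are pinned onto HepG2 ARE-bla cells (2,000/well) that were preincubated 5 h; plates stay 16 h at 37 C, then beta-lactamase activity is detected with LiveBLAzer B/G substrate by fluorescence.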

The nature of test [9]: qHTS assay for small molecule activators of the p53 signaling pathway (AID 651743; active means well fitted activation curve with a large enough effect in the signal ratio, not every such curve was filed as active; the % refers to the signal ratio; further: % of control where 0% means no effect). The settings on record: HCT-116 p53RE-bla, beta-lactamase FRET ratio, 16 h; stronger effect = higher value. Summed up:
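Cell-based beta-lactamase reporter (p53 response elements, HCT-116 background). After a 5-hour preincubation, cells received compound for 16 hours at 37 C; substrate development ran 2 hours at room temperature.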

Test [10] can be described thus: qHTS assay for small molecule activators of the nuclear factor-kappa B (NF-kB) signaling pathway (AID 651749; active means well fitted activation curve with a large enough effect in the signal ratio; the % refers to the signal ratio; further: % of control where 0% means no effect). The settings on record: NF-kB-bla ME-180 cells, beta-lactamase FRET ratio, 16 h; stronger effect = higher value. Summed up:
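Screening used 2,000 ME-180 reporter cells per well exposed to pinned compound (23 nL) or DMSO; after 16 hr at 37C, beta-lactamase expression under NF-kB control was assessed through FRET.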

A short description of test [11]: qHTS assay for small molecule disruptors of the mitochondrial membrane potential - 1 hr assay (AID 651754; calls by dose curve; further: on the % scale 0 is the no-effect control and ±100 the full control effect; nearly all actives have a fitted effect of over 35% in size). The settings on record: series mostly up to 92.2 µM. Summed up: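 HepG2, 2,000 cells/well, overnight attachment; cpd or DMSO 1 hr, 37C/5% CO2; Mito-MPS dye 30 min, 37C; fluorescence monomer (490/535) and aggregate (540/590).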
Test [12] can be described thus: qHTS assay for small molecule disruptors of the mitochondrial membrane potential - 5 hr assay (AID 651755; calls by dose curve; further: on the % scale 0 is the no-effect control and ±100 the full control effect; nearly all actives have a fitted effect of over 40% in size). The settings on record: JC-1-type ratio dye; series mostly up to 92.2 µM. In a few lines:
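HepG2 cells, attached overnight at 37C, were exposed to compound or DMSO for 5 hr at 37C, 5% CO2. Mito-MPS dye was then added for 30 min, and fluorescence read at 490/535 nm (monomers) and 540/590 nm (aggregates).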

For test [13], the target named is Tumor necrosis factor (Homo sapiens) (UniProt P01375). The experiment in a line: qHTS assay to identify small molecules that stimulate Tumor Necrosis Factor-alpha (TNF-alpha) secretion (AID 651757; active means well fitted curve in the direction sought with a large enough effect in the signal ratio; the % refers to the signal ratio; further: 0% is about no effect). As to conditions: Human cells, HTRF 665/615 ratio; series mostly up to 92.2 µM. Summed up: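 Read-out is HTRF, a TR-FRET sandwich of cryptate- and XL665-labeled anti-TNF-alpha antibodies detecting cytokine secreted by THP-1 cells. Cells had been incubated with test compounds at 37 C for 17 hrs beforehand.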

Test [14] can be described thus: qHTS assay to identify small molecules that stimulate interleukin-8 (IL-8) secretion (AID 651758; active means well fitted activation curve with a large enough effect in the signal ratio; the % refers to the signal ratio; further: 0% is about no effect). The settings on record: HTRF ratio (665/615); series mostly up to 92.2 µM. Summed up: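 THP-1, 2000 cells/well; cpd 16 h, 37 C; add cryptate + XL665 anti-IL-8 Abs; RT 1-3 h; TR-FRET read.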
Test [15] is described as follows: qHTS assay for environmental chemicals that activate the Aryl hydrocarbon Receptor (AhR) signaling pathway (AID 651777). Further: % of control where 0% means no effect; nearly all actives have a fitted effect of over 15% in size. As to conditions: 1A2-DRE human hepatoma cells, luciferase, 24 h; activation: stronger effect = higher value. Summed up: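 Human hepatoma 1A2-DRE cells stably carrying a DRE/CYP1A2 promoter–luciferase reporter, 1,200 cells/well, exposed to compound 24 hr at 37 C. Luciferase read by One-Glo luminescence after 30 min at room temperature; increased signal marks AhR activation.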

Test [16] has as its target Peroxisome proliferator-activated receptor alpha (Homo sapiens) (UniProt Q07869). The experiment in a line: qHTS assay for small molecule agonists of the peroxisome proliferator-activated receptor alpha (PPARalpha) signaling pathway (AID 651778). Further: % of control where 0% means no effect. As to conditions: PathHunter PPARalpha complementation, chemiluminescence, 6 h; stronger effect = higher value. In a few lines: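 Cells plated at 2,000/well and held overnight at 37 C, 5% CO2, then compound added by pin tool for 6 hr; after PathHunter detection reagent and 60 min at room temperature, chemiluminescence from enzyme complementation was read.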

Test [17] deals with Nuclear receptor ROR-gamma (Homo sapiens) (UniProt P51449). The test can be described thus: qHTS assay for small molecule antagonists of the retinoid-related orphan receptor gamma (ROR-gamma) signaling pathway (AID 651802).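 Further: luciferase reporter luminescence driven by ROR response element; on the % scale 0 is the no-effect control and ±100 the full control effect; nearly all actives have a fitted effect of over 60% in size.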 As to conditions: ROR-gamma antagonist cell reporter assay; series mostly up to 92.2 µM. Summed up:
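CHO, TET-inducible ROR + RORE-LUC reporter, 1536-well qHTS. Compound pinned, doxycycline added, 16hr 37C/5% CO2. ONE-Glo, 30 min RT, luminescence; signal drop scored as antagonism.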

Test [18] is described as follows: qHTS assay for small molecule antagonists of the retinoid-related orphan receptor gamma (ROR-gamma) signaling pathway - cell viability counter screen (AID 720652; active means well fitted curve in the direction sought with a large enough effect in the repeat runs; an effect the other way counts as inactive or inconclusive;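 further: compound exposure lasted 16 hr before ATP read; on the % scale 0 is the no-effect control and ±100 the full control effect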). The settings on record: RORgamma reporter cell line viability counter screen; series mostly up to 92.2 µM. In a few lines:
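Luminescence from CellTiter-Glo after 30 min at room temperature reported cellular ATP as the cytotoxicity measure. Cells were the CHO reporter line with doxycycline-induced ROR-gamma expression, exposed to compound for 16 hr at 37 C.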

A short description of test [19]: qHTS assay for small molecule agonists of the antioxidant response element (ARE) signaling pathway measured by Nrf2-dependant transcriptional activity - cell viability counter screen (AID 720653; active means well fitted curve in the direction sought with a large enough effect in the repeat runs; an effect the other way counts as inactive or inconclusive; further: on the % scale 0 is the no-effect control and ±100 the full control effect). The settings on record: ARE-bla HepG2 viability, CellTiter-Glo ATP luminescence, 16 h; stronger effect = lower value. In a few lines: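 ARE-bla HepG2 cells (2,000/well) rested 5 hrs at 37C/5% CO2, then exposed to compounds in DMSO for 16 hrs. Viability was read in the same wells as intracellular ATP by luminescence, 30 min at room temperature after reagent addition.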

Test [20] can be described thus: qHTS assay for small molecule agonists of the antioxidant response element (ARE) signaling pathway measured by Nrf2-dependant transcriptional activity (AID 720636; active means well fitted curve in the direction sought with a large enough effect in the repeat runs; an effect the other way counts as inactive or inconclusive; further: % of control where 0% means no effect). The settings on record: ARE-luc HepG2, Nrf2 luciferase reporter, 16 h; series mostly up to 92.4 µM. In a few lines:
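ARE-luc HepG2 cells carrying an Nrf2-responsive luciferase reporter, in medium with 1% dialyzed FBS, exposed to compound for 16 hr at 37 C, 5% CO2. Luminescence read 30 min after ONE-Glo addition.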

Where “and” joins values, the source holds several entries; their conditions need not be identical. Equal values may be shown once. Results filed as inconclusive are left out. Calls of active or inactive are those of the source. Unless noted, the call rests on the fitted dose curve; in most records, active means well fitted curve in the direction sought with a large enough effect; inconclusive means small, poorly fitted or top-dose-only effect, or another doubt; inactive means no such curve, though single readings can be large; an effect the other way counts as inactive or inconclusive.

Voltage-gated inwardly rectifying potassium channel KCNH2 (Homo sapiens), sequence (Q12809 whole entry, looked up): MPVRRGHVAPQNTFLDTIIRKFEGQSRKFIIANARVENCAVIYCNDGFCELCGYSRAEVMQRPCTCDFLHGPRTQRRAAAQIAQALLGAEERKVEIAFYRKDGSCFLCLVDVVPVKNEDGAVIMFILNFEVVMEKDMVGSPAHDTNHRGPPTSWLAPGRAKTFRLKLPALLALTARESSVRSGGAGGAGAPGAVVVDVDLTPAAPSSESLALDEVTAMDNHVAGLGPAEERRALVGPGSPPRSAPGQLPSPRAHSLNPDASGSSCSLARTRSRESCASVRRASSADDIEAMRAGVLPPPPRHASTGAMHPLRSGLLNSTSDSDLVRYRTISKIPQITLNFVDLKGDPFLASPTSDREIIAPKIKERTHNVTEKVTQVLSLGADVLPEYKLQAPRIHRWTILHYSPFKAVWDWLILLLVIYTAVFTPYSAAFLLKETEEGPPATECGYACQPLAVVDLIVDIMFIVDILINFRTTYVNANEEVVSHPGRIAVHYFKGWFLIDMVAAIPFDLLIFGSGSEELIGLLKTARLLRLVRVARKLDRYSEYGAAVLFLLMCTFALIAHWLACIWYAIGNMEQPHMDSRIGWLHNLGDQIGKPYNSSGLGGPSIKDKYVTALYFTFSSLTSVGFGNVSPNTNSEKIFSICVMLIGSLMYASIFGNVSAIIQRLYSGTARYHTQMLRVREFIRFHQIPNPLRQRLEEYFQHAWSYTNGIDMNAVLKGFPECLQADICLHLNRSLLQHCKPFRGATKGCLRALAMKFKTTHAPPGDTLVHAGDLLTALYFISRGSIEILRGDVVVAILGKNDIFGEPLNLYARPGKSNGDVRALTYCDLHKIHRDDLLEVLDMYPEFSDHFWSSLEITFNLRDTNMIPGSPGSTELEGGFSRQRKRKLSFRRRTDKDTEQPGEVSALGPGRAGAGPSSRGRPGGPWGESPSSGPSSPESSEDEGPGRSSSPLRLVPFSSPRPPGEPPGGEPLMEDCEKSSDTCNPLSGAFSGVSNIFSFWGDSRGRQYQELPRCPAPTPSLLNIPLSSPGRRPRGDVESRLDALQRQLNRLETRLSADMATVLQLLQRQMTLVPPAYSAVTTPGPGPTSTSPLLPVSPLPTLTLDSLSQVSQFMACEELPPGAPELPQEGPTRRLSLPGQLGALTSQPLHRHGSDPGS
Peroxisome proliferator-activated receptor alpha (Homo sapiens), sequence (Q07869 whole entry, looked up): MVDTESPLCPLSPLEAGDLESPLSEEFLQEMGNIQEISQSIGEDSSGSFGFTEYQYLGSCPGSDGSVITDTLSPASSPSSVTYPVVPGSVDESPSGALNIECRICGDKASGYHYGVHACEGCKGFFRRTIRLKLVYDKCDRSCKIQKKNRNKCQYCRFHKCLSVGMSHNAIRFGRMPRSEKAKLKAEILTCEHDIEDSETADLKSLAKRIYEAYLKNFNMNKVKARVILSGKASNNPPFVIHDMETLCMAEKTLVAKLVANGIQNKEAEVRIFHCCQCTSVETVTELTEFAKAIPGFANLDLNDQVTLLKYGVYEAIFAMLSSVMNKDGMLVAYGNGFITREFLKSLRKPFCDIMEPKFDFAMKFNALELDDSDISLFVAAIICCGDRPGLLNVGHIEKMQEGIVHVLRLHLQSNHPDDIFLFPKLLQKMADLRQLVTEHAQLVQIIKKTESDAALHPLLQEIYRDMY
Nuclear receptor ROR-gamma (Homo sapiens), sequence (P51449 whole entry, looked up): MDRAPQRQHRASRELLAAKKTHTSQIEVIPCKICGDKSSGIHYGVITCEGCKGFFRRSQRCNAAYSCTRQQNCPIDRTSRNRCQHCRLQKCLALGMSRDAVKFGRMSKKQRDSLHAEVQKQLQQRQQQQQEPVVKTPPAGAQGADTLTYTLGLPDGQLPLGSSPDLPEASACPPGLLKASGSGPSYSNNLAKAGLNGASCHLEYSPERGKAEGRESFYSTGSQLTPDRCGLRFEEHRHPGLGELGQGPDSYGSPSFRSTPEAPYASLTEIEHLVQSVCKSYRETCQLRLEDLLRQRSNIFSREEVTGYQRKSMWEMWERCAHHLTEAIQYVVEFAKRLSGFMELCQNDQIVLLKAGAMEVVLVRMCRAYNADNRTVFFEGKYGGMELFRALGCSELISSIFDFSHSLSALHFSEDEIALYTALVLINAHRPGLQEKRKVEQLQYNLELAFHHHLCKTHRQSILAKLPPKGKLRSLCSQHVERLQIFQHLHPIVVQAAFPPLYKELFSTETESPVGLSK
Thyroid hormone receptor beta (Homo sapiens), sequence (P10828 whole entry, looked up): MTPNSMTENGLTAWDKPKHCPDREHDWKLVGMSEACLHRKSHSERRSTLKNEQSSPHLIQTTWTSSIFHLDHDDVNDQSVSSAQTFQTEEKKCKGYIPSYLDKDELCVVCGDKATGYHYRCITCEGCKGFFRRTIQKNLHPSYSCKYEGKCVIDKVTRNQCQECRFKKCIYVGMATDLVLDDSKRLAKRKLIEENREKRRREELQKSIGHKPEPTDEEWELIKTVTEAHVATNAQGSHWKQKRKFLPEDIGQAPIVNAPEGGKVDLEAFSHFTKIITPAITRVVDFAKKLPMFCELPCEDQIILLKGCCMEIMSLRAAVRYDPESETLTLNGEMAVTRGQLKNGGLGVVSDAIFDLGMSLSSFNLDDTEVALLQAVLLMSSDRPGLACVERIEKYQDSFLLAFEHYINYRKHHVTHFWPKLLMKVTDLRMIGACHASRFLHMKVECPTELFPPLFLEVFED
Tumor necrosis factor (Homo sapiens), sequence (P01375 whole entry, looked up): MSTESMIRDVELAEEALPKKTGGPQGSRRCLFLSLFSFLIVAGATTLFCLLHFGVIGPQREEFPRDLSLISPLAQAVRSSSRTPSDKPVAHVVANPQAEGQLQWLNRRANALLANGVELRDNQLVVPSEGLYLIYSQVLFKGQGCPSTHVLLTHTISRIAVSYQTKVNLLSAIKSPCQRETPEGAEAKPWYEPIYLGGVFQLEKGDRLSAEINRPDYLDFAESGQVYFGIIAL
Retinoic acid receptor RXR-alpha (Homo sapiens), sequence (P19793 whole entry, looked up): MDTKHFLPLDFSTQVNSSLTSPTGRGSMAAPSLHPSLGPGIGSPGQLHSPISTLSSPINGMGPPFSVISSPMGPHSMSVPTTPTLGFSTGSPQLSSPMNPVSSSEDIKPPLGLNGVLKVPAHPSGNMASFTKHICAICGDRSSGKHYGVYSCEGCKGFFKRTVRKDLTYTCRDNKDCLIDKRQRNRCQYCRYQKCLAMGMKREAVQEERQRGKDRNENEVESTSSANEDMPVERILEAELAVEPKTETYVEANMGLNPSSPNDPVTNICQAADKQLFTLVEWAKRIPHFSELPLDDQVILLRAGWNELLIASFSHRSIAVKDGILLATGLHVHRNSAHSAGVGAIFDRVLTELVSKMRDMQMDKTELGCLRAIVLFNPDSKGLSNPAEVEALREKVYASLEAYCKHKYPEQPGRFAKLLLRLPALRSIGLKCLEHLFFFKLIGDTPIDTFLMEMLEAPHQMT

`O=C(O)c1ccc(Cl)c(Cl)c1`: the max response was 12.9% in test [1]; 11.8% in test [4]; 14.6% (inactive) in test [5]; -5.43% (inactive) in test [16]; -1.66% (inactive) in test [19]. Moreover, the result in [2] and in [3] was inactive. Also, the activity change % (negative = inhibition) in [6] was 2.03% (inactive). Moreover, the Potency entry in test [7], in [8], in [11], in test [12], in test [13] and in test [14] was “inactive” each time. Further, the Potency result in [17] and in test [18] was “inactive” in each case. Besides, the activation was 3.05% (inactive) in test [9], 0.147% (inactive) in test [10] and 1.84% (inactive) in [15].
For `Cc1ccc(C)c(N)c1`, the max response in test [1] was 7.96%; in test [4] it was -10.5%; in test [5], 21.7% (inactive); in test [16] it was 7.66% (inactive). Further, the result in test [2], in [3] and in test [20] was inactive. For the same compound, the activity change % (negative = inhibition) in [6] was -4.28% (inactive). The Potency result in test [7], in test [8], in test [11], in [13], in test [14] and in test [17] was “inactive” throughout. Further, the activation was -2.64% (inactive) in test [9], 0.0574% (inactive) in test [10] and -0.892% (inactive) in test [15].
In the case of `CCC(C)=O`, the max response in test [1] was -3%; in test [4], -3.56%; in test [5] it was 0.0353% (inactive); in test [16], -7.5% (inactive); in [19], -4.32% (inactive). The result in test [2], in test [3] and in test [20] was inactive. Also, the activity change % (negative = inhibition) in test [6] is -18.3% (inactive). In addition, the Potency entry in test [7], in test [8], in [13], in test [14], in [17] and in test [18] was “inactive” throughout. In addition, the activation was -2.15% (inactive) in [9], -1.44% (inactive) in test [10] and -0.131% (inactive) in [15].
On to `O=C1OC(=O)c2c(Cl)c(Cl)c(Cl)c(Cl)c21`, for which the max response in [1] is -5.89% and -6.44%; in [4] it was -4.9% and 1.94%; in test [5], 0.977% (inactive) and -5.45% (inactive); in test [16] it was 0.893% (inactive) and -0.287% (inactive); in [19], 1.45% (inactive) and 13.5% (inactive). Besides, the outcome in test [2], in [3] and in test [20] was inactive. Moreover, in test [6], the activity change % (negative = inhibition) is -1.32% (inactive) and -1.29% (inactive). For the same compound, the Potency entry in [7], in test [8], in [12], in [13] and in test [17] was “inactive” throughout. The activation in test [9] was -2.26% (inactive) and 13.1% (inactive); in test [15], 0.646% (inactive) and 1.03% (inactive).
Turning to `CCC=O`, the max response in test [1] is 2.22%; in test [4] it was -6.66%; in test [5], 0.991% (inactive); in [16] it was -0.926% (inactive). Further, the outcome in test [2] and in test [3] was inactive. Moreover, the activity change % (negative = inhibition) in [6] is -3.74% (inactive). Further, the Potency entry in test [7], in test [8], in test [11], in [12], in [13] and in test [17] was “inactive” each time. For the same compound, in test [18], the Potency entry is “inactive”. For the same compound, the activation was -0.942% (inactive) in test [9], -1.21% (inactive) in test [10] and -0.0092% (inactive) in [15].
For `CCCCCO`, the max response is -7.88% in [1]; -5.62% in test [4]; 1.09% (inactive) in test [5]; -2.11% (inactive) in [16]; 3.66% (inactive) in [19]. Moreover, the outcome in [2], in [3] and in [20] was inactive. In test [6], the activity change % (negative = inhibition) was 2.41% (inactive). The Potency entry in test [7], in test [8], in test [11], in [12], in [13] and in [17] was “inactive” throughout. Also, the Potency result in [18] is “inactive”. The figures for the activation in [9], in test [10] and in test [15] were 0.0408% (inactive), -0.261% (inactive) and 0.0119% (inactive), respectively.
